Assay results taken from PubChem BioAssay (NCI).
About 83,000 compounds went through this panel and 20% of them were active in at least one assay; those are over-represented in the sample as a whole.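 For each line, cells grew in 96-well plates with the test compound present at a single concentration for 48 hours.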 Activity calls are given as the source filed them. How the source made its calls: active means growth percent below 10; inactive means the rest.

Experiments:
Assay in all cases: NCI-60 one-dose screen, 48 h (100 = growth as untreated, 0 = no growth, -100 = all killed)
Details in all cases: 10 µM
RPMI-8226 leukemia = system: RPMI-8226 leukemia
OVCAR-8 ovarian = system: OVCAR-8 ovarian
OVCAR-5 ovarian = system: OVCAR-5 ovarian
OVCAR-4 ovarian = system: OVCAR-4 ovarian
SK-OV-3 ovarian = system: SK-OV-3 ovarian
IGROV1 ovarian = system: IGROV1 ovarian
OVCAR-3 ovarian = system: OVCAR-3 ovarian
HS 578T breast = system: HS 578T breast
NCI/ADR-RES ovarian = system: NCI/ADR-RES ovarian
T-47D breast = system: T-47D breast
BT-549 breast = system: BT-549 breast
MDA-MB-435 melanoma = system: MDA-MB-435 melanoma
SW-620 colon = system: SW-620 colon
MCF7 breast = system: MCF7 breast
HCT-116 colon = system: HCT-116 colon
HCC-2998 colon = system: HCC-2998 colon
KM12 colon = system: KM12 colon

Measured: growth

NCc1c(O)ccc2ccccc12
inactive: RPMI-8226 leukemia 101% | OVCAR-8 ovarian 103% | OVCAR-5 ovarian 96.9% | OVCAR-4 ovarian 111% | SK-OV-3 ovarian 96.9% | IGROV1 ovarian 94.7% | OVCAR-3 ovarian 99.4% | HS 578T breast 94.5% | NCI/ADR-RES ovarian 103% | T-47D breast 98.3% | BT-549 breast 101% | MDA-MB-435 melanoma 103% | SW-620 colon 107% | MCF7 breast 95.3% | HCT-116 colon 102% | HCC-2998 colon 102% | KM12 colon 96%

Cc1cc(N=C2C=CC(=[N+](C)C)C=C2)c(N)cc1N
inactive: RPMI-8226 leukemia 65.7% | OVCAR-8 ovarian 92.8% | OVCAR-5 ovarian 95.6% | OVCAR-4 ovarian 82.3% | SK-OV-3 ovarian 105% | IGROV1 ovarian 109% | OVCAR-3 ovarian 16.5% | HS 578T breast 94.5% | NCI/ADR-RES ovarian 80.4% | T-47D breast 87.1% | BT-549 breast 96.3% | MDA-MB-435 melanoma 101% | SW-620 colon 84.9% | MCF7 breast 68.8% | HCT-116 colon 82.2% | HCC-2998 colon 60.8% | KM12 colon 89%

O=C1c2cccc3cc([N+](=O)[O-])cc(c23)C(=O)N1CCN1CCCC1
active: RPMI-8226 leukemia -19.1% | OVCAR-8 ovarian 9.55% | OVCAR-5 ovarian -1.73% | OVCAR-4 ovarian 3.14% | SK-OV-3 ovarian -0.119% | IGROV1 ovarian -2.59% | OVCAR-3 ovarian -16.8% | HS 578T breast -25.4% | NCI/ADR-RES ovarian -2.54% | T-47D breast -6.31% | BT-549 breast 3.71% | SW-620 colon -4.97% | MCF7 breast 1.22% | HCT-116 colon -37.6% | HCC-2998 colon -69.6% | KM12 colon 1.61%
inactive: MDA-MB-435 melanoma 16.2%

CCOC(=O)[C@]1(Br)CC[C@@]1(Br)C(=O)OCC
inactive: RPMI-8226 leukemia 96.8% | OVCAR-8 ovarian 95.6% | OVCAR-5 ovarian 104% | OVCAR-4 ovarian 101% | SK-OV-3 ovarian 112% | IGROV1 ovarian 52.1% | OVCAR-3 ovarian 133% | HS 578T breast 102% | NCI/ADR-RES ovarian 107% | T-47D breast 70.7% | BT-549 breast 123% | MDA-MB-435 melanoma 94.8% | SW-620 colon 76.2% | MCF7 breast 93.4% | HCT-116 colon 88.9% | HCC-2998 colon 124% | KM12 colon 142%

O=[N+]([O-])c1cc(S(=O)(=O)Nc2ccccc2)ccc1Cl
inactive: RPMI-8226 leukemia 88.4% | OVCAR-8 ovarian 91.5% | OVCAR-5 ovarian 101% | OVCAR-4 ovarian 97% | SK-OV-3 ovarian 96.3% | IGROV1 ovarian 96.1% | OVCAR-3 ovarian 106% | HS 578T breast 101% | NCI/ADR-RES ovarian 99.6% | T-47D breast 69.6% | BT-549 breast 92.5% | MDA-MB-435 melanoma 98.6% | SW-620 colon 105% | MCF7 breast 84% | HCT-116 colon 92.1% | HCC-2998 colon 90% | KM12 colon 98.5%

N#CC(=C1C=CC(=NO)C=C1)c1ccccc1
inactive: OVCAR-4 ovarian 14.4% | SK-OV-3 ovarian 37.8% | IGROV1 ovarian 24.5% | HCC-2998 colon 90.6%
active: RPMI-8226 leukemia -13% | OVCAR-8 ovarian 2.63% | OVCAR-5 ovarian -10.1% | OVCAR-3 ovarian -26.8% | HS 578T breast -18.3% | NCI/ADR-RES ovarian -37.2% | T-47D breast -8.58% | BT-549 breast -7.31% | MDA-MB-435 melanoma -20.7% | SW-620 colon 1.65% | MCF7 breast 8.32% | HCT-116 colon -47.8% | KM12 colon -57%

O=Nc1ccc(Nc2ccccc2)cc1
inactive: RPMI-8226 leukemia 27.1% | OVCAR-8 ovarian 66.4% | OVCAR-5 ovarian 103% | OVCAR-4 ovarian 57.3% | SK-OV-3 ovarian 108% | IGROV1 ovarian 102% | OVCAR-3 ovarian 49.4% | HS 578T breast 111% | NCI/ADR-RES ovarian 87.9% | T-47D breast 63.2% | BT-549 breast 78.8% | MDA-MB-435 melanoma 83.6% | SW-620 colon 70.1% | MCF7 breast 67.2% | HCT-116 colon 78.4% | HCC-2998 colon 93.8% | KM12 colon 93.3%

COc1cccc(C(c2cc3c(cc2O)OCO3)N2CCOCC2)c1OC (configuration not stated)
inactive: RPMI-8226 leukemia 105% | OVCAR-8 ovarian 99.2% | OVCAR-5 ovarian 104% | OVCAR-4 ovarian 99.5% | SK-OV-3 ovarian 101% | IGROV1 ovarian 101% | OVCAR-3 ovarian 111% | HS 578T breast 95.5% | NCI/ADR-RES ovarian 104% | T-47D breast 97.2% | BT-549 breast 94.7% | MDA-MB-435 melanoma 98% | SW-620 colon 102% | MCF7 breast 96.5% | HCT-116 colon 102% | HCC-2998 colon 113% | KM12 colon 108%

COc1ccc2oc(-c3ccc(Cl)cc3)c(N3CCN(C)CC3)c2c1
active: RPMI-8226 leukemia -10.3% | OVCAR-5 ovarian 2.8% | IGROV1 ovarian -87.5% | OVCAR-3 ovarian 1.93% | NCI/ADR-RES ovarian -10.9% | MDA-MB-435 melanoma -19.3% | SW-620 colon 0.0094% | MCF7 breast -75.8% | HCC-2998 colon -12.4% | KM12 colon -46.6%
inactive: OVCAR-8 ovarian 31.8% | OVCAR-4 ovarian 78.2% | SK-OV-3 ovarian 55.1% | HS 578T breast 28.3% | T-47D breast 14.6% | BT-549 breast 134% | HCT-116 colon 22.4%

CCC(C)(c1ccc(O)c(C)c1)c1ccc(O)c(C)c1
inactive: RPMI-8226 leukemia 84.1% | OVCAR-8 ovarian 103% | OVCAR-5 ovarian 101% | OVCAR-4 ovarian 91.9% | SK-OV-3 ovarian 50.8% | IGROV1 ovarian 85.5% | OVCAR-3 ovarian 102% | HS 578T breast 95% | NCI/ADR-RES ovarian 103% | BT-549 breast 192% | MDA-MB-435 melanoma 78.8% | SW-620 colon 111% | MCF7 breast 111% | HCT-116 colon 94% | HCC-2998 colon 107% | KM12 colon 94.6%
active: T-47D breast -5.53%

CN(CC(=O)O)c1ccc(/C=C/c2ccnc3ccccc23)cc1
inactive: RPMI-8226 leukemia 70.4% | OVCAR-8 ovarian 80% | OVCAR-5 ovarian 123% | OVCAR-4 ovarian 86.2% | SK-OV-3 ovarian 91.3% | IGROV1 ovarian 77.4% | OVCAR-3 ovarian 90.4% | HS 578T breast 84.6% | NCI/ADR-RES ovarian 89.3% | T-47D breast 55.4% | BT-549 breast 65.3% | MDA-MB-435 melanoma 38.1% | SW-620 colon 84.3% | MCF7 breast 31.8% | HCT-116 colon 89.4% | HCC-2998 colon 91.9% | KM12 colon 85.2%

CN(C)c1ccc(/C=C/c2ccnc3ccccc23)cc1N
inactive: RPMI-8226 leukemia 37.4% | OVCAR-8 ovarian 75.3% | OVCAR-5 ovarian 91.8% | OVCAR-4 ovarian 58.2% | SK-OV-3 ovarian 72% | IGROV1 ovarian 65.7% | OVCAR-3 ovarian 70.7% | HS 578T breast 80.2% | NCI/ADR-RES ovarian 68% | T-47D breast 48.3% | BT-549 breast 60.3% | MDA-MB-435 melanoma 38.6% | SW-620 colon 78.4% | MCF7 breast 62.9% | HCT-116 colon 49.3% | HCC-2998 colon 104% | KM12 colon 61.5%

CC[C@@]1(OC(=O)CN(C)C)C(=O)OCc2c1cc1n(c2=O)Cc2cc3c(N)cccc3nc2-1
active: RPMI-8226 leukemia 2.58% | SK-OV-3 ovarian 2.84% | IGROV1 ovarian -3.28% | OVCAR-3 ovarian -34.2% | NCI/ADR-RES ovarian 5.59% | BT-549 breast -11.8% | MDA-MB-435 melanoma -44.7% | SW-620 colon 3.83% | MCF7 breast -1.34% | HCT-116 colon 0.716% | HCC-2998 colon -14.7% | KM12 colon 0.253%
inactive: OVCAR-8 ovarian 14.5% | OVCAR-5 ovarian 15.1% | OVCAR-4 ovarian 10.2% | HS 578T breast 62.5% | T-47D breast 13.3%

O=c1[nH]cc(/C=N\Nc2ccccc2)c(=O)[nH]1
inactive: RPMI-8226 leukemia 76.5% | OVCAR-8 ovarian 46.7% | OVCAR-5 ovarian 68.4% | OVCAR-4 ovarian 84.4% | SK-OV-3 ovarian 62.2% | IGROV1 ovarian 53.9% | OVCAR-3 ovarian 81.2% | HS 578T breast 81.7% | NCI/ADR-RES ovarian 56.4% | T-47D breast 42.4% | BT-549 breast 82.5% | MDA-MB-435 melanoma 42.5% | SW-620 colon 46.6% | MCF7 breast 56.1% | HCT-116 colon 57% | HCC-2998 colon 76.9% | KM12 colon 37.9%

O=C1c2ccccc2CCC1(Br)Br
inactive: OVCAR-8 ovarian 38.6% | OVCAR-5 ovarian 25.8% | SK-OV-3 ovarian 95% | IGROV1 ovarian 88.4% | HS 578T breast 69.4% | NCI/ADR-RES ovarian 19.3% | MCF7 breast 21.6% | HCC-2998 colon 77.2% | KM12 colon 87.2%
active: RPMI-8226 leukemia 1.08% | OVCAR-4 ovarian -27.5% | OVCAR-3 ovarian -69.6% | T-47D breast -23.8% | BT-549 breast -31.9% | MDA-MB-435 melanoma 3.86% | SW-620 colon -45.5% | HCT-116 colon -90%

COc1ccc(C(C#N)=C2C=CC(=NO)C=C2)cc1
inactive: RPMI-8226 leukemia 22% | OVCAR-8 ovarian 80.3% | OVCAR-5 ovarian 137% | OVCAR-4 ovarian 91.7% | SK-OV-3 ovarian 114% | IGROV1 ovarian 60.9% | OVCAR-3 ovarian 87.3% | HS 578T breast 99.6% | NCI/ADR-RES ovarian 94.8% | BT-549 breast 106% | MDA-MB-435 melanoma 23.2% | SW-620 colon 12.1% | MCF7 breast 14.1% | HCC-2998 colon 105%
active: T-47D breast 1.56% | HCT-116 colon -37.2% | KM12 colon -24.7%
